The panel holds about 83,000 compounds, 20% with a hit somewhere; the sample as a whole holds those more often.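 In brief: 96-well plates, 48 h treatment, single concentration, percent growth endpoint.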 Active and inactive are the calls of the source. Rule for the calls: active = growth percent below 10; inactive = the rest.
Legend:
Assay in all cases: NCI-60 one-dose screen, 48 h (100 = growth as untreated, 0 = no growth, -100 = all killed)
Conditions in all cases: 10 µM unless noted
SK-MEL-2 melanoma = tested on: SK-MEL-2 melanoma
EKVX NSCLC = tested on: EKVX NSCLC
SN12C renal = tested on: SN12C renal
UO-31 renal = tested on: UO-31 renal
TK-10 renal = tested on: TK-10 renal
ACHN renal = tested on: ACHN renal
A498 renal = tested on: A498 renal
CCRF-CEM leukemia = tested on: CCRF-CEM leukemia
MOLT-4 leukemia = tested on: MOLT-4 leukemia
SR leukemia = tested on: SR leukemia
OVCAR-8 ovarian = tested on: OVCAR-8 ovarian
OVCAR-5 ovarian = tested on: OVCAR-5 ovarian
OVCAR-4 ovarian = tested on: OVCAR-4 ovarian
SK-OV-3 ovarian = tested on: SK-OV-3 ovarian
IGROV1 ovarian = tested on: IGROV1 ovarian
OVCAR-3 ovarian = tested on: OVCAR-3 ovarian
HS 578T breast = tested on: HS 578T breast
NCI/ADR-RES ovarian = tested on: NCI/ADR-RES ovarian
CAKI-1 renal = tested on: CAKI-1 renal
RPMI-8226 leukemia = tested on: RPMI-8226 leukemia

Measured: growth

CCOC(=O)C1=C(C)NC(SCc2nnc(-c3ccc(Cl)cc3)o2)=NC1c1ccc(Cl)cc1Cl (stereo not given)
inactive: SK-MEL-2 melanoma 60.3% | EKVX NSCLC 77.2% | SN12C renal 65.4% | UO-31 renal 37.2% | TK-10 renal 79.4% | ACHN renal 57.7% | A498 renal 77.7% | CCRF-CEM leukemia 27.4% | MOLT-4 leukemia 11.3% | SR leukemia 37.9% | OVCAR-8 ovarian 54.2% | OVCAR-5 ovarian 89% | OVCAR-4 ovarian 52.7% | SK-OV-3 ovarian 90.3% | IGROV1 ovarian 43.9% | OVCAR-3 ovarian 62.8% | HS 578T breast 67.1% | NCI/ADR-RES ovarian 54.6%

Cc1cc(-c2ccc(N(C)C)cc2)c2sc(=O)[nH]c2n1
inactive: SK-MEL-2 melanoma 56% | EKVX NSCLC 77.5% | SN12C renal 76.7% | UO-31 renal 55.3% | TK-10 renal 97.7% | ACHN renal 83.2% | CAKI-1 renal 46.9% | CCRF-CEM leukemia 60% | SR leukemia 40.1% | RPMI-8226 leukemia 70.6% | OVCAR-8 ovarian 76.9% | OVCAR-5 ovarian 85% | OVCAR-4 ovarian 83.2% | IGROV1 ovarian 61.5% | OVCAR-3 ovarian 68.9% | HS 578T breast 48.1% | NCI/ADR-RES ovarian 45.5%

COc1ccc(-c2cc(-c3ccc(Nc4nc(Nc5ccccc5)nc(Nc5ccc(Cl)cc5)n4)cc3)nc(N)n2)cc1
inactive: SK-MEL-2 melanoma 70.7% | EKVX NSCLC 58.8% | SN12C renal 75% | UO-31 renal 69% | TK-10 renal 98% | ACHN renal 74.6% | CAKI-1 renal 75.8% | CCRF-CEM leukemia 27.1% | MOLT-4 leukemia 28.6% | RPMI-8226 leukemia 50.5% | OVCAR-8 ovarian 79% | OVCAR-5 ovarian 66.5% | OVCAR-4 ovarian 56.5% | SK-OV-3 ovarian 119% | IGROV1 ovarian 39.2% | OVCAR-3 ovarian 52.6% | NCI/ADR-RES ovarian 69.3%

CO/C(=C1/NC(=O)C(Cc2ccc(O)c(Br)c2)N(C)C(=O)C(C)NC(=O)CCC/C=C(\C)CCC(C)OC1=O)c1ccccc1 (stereo not given)
active: SK-MEL-2 melanoma -100% | EKVX NSCLC -25.3% | SN12C renal 6.56% | UO-31 renal -84.9% | TK-10 renal -83.2% | ACHN renal -34.7% | A498 renal -63.7% | CCRF-CEM leukemia 0.832% | MOLT-4 leukemia -12.2% | SR leukemia -25.9% | RPMI-8226 leukemia -57.4% | OVCAR-8 ovarian -14.6% | OVCAR-5 ovarian -2.82% | OVCAR-4 ovarian 0.0232% | SK-OV-3 ovarian -42.2% | IGROV1 ovarian -80% | OVCAR-3 ovarian -67.5% | HS 578T breast -34% | NCI/ADR-RES ovarian -0.469%

Cl.Fc1c[c-]c(-c2ccccn2)c(F)c1.[Pt].c1ccc([PH+](c2ccccc2)c2ccccc2[PH+](c2ccccc2)c2ccccc2)cc1
active: SK-MEL-2 melanoma -82.1% | EKVX NSCLC -94.8% | SN12C renal -81.3% | UO-31 renal -98.8% | TK-10 renal -87.2% | ACHN renal -100% | CAKI-1 renal -90.5% | CCRF-CEM leukemia -43.6% | SR leukemia -6.47% | OVCAR-8 ovarian -44.5% | OVCAR-5 ovarian -94.3% | OVCAR-4 ovarian -97.3% | IGROV1 ovarian -77.9% | OVCAR-3 ovarian -96.4% | HS 578T breast -50.3% | NCI/ADR-RES ovarian -35.5%

O=[N+]([O-])c1cccc(/C=C/c2ccccn2)c1
inactive: SK-MEL-2 melanoma 117% | EKVX NSCLC 74.3% | SN12C renal 84.3% | UO-31 renal 69.4% | TK-10 renal 104% | ACHN renal 72.1% | CAKI-1 renal 52.3% | CCRF-CEM leukemia 65.5% | MOLT-4 leukemia 75.2% | RPMI-8226 leukemia 51.7% | OVCAR-8 ovarian 86.2% | OVCAR-5 ovarian 96.2% | OVCAR-4 ovarian 70.5% | SK-OV-3 ovarian 94% | IGROV1 ovarian 86.7% | OVCAR-3 ovarian 59.4% | NCI/ADR-RES ovarian 81.2%

CCOC(=O)c1ccc(NC(=O)CCCN(CC)CC)cc1
inactive: SK-MEL-2 melanoma 73% | EKVX NSCLC 105% | SN12C renal 106% | UO-31 renal 88.7% | TK-10 renal 88.2% | A498 renal 118% | CCRF-CEM leukemia 106% | MOLT-4 leukemia 95.7% | SR leukemia 92.8% | RPMI-8226 leukemia 97.8% | OVCAR-8 ovarian 102% | OVCAR-5 ovarian 106% | OVCAR-4 ovarian 111% | SK-OV-3 ovarian 109% | IGROV1 ovarian 107% | OVCAR-3 ovarian 105% | HS 578T breast 119% | NCI/ADR-RES ovarian 99%

COc1ccc(OC)c(C(=O)Nc2cccc(-c3cc(=O)c4ccccc4o3)c2)c1
inactive: SK-MEL-2 melanoma 98.2% | EKVX NSCLC 90.5% | SN12C renal 82.6% | UO-31 renal 95.2% | TK-10 renal 88% | CAKI-1 renal 79.4% | A498 renal 92.4% | CCRF-CEM leukemia 86.5% | MOLT-4 leukemia 86.3% | SR leukemia 80% | OVCAR-8 ovarian 63.3% | OVCAR-5 ovarian 95.4% | OVCAR-4 ovarian 73.3% | SK-OV-3 ovarian 52.6% | IGROV1 ovarian 104% | OVCAR-3 ovarian 110% | HS 578T breast 68.3% | NCI/ADR-RES ovarian 80.2%

CCCCCOC(=O)c1cccc(NC(=O)CN(CC)CC)c1
inactive: SK-MEL-2 melanoma 70.7% | EKVX NSCLC 100% | SN12C renal 106% | UO-31 renal 89.2% | TK-10 renal 82.9% | A498 renal 113% | CCRF-CEM leukemia 78.6% | MOLT-4 leukemia 87.5% | SR leukemia 78.3% | RPMI-8226 leukemia 96.7% | OVCAR-8 ovarian 103% | OVCAR-5 ovarian 107% | OVCAR-4 ovarian 119% | SK-OV-3 ovarian 94.9% | IGROV1 ovarian 107% | OVCAR-3 ovarian 113% | HS 578T breast 111% | NCI/ADR-RES ovarian 105%

CS(=O)(=O)c1ccc(-c2nc3cc(Cl)ccc3n2CC(=O)NO)cc1
inactive: SK-MEL-2 melanoma 88.2% | EKVX NSCLC 99.4% | SN12C renal 95% | UO-31 renal 82.4% | TK-10 renal 112% | CAKI-1 renal 93.6% | A498 renal 101% | CCRF-CEM leukemia 93.8% | MOLT-4 leukemia 94.2% | RPMI-8226 leukemia 90.9% | OVCAR-8 ovarian 88.3% | OVCAR-5 ovarian 100% | OVCAR-4 ovarian 87.6% | IGROV1 ovarian 88.4% | OVCAR-3 ovarian 96.1% | HS 578T breast 93.2% | NCI/ADR-RES ovarian 108%

O=C(NC1CCOCC1)c1ccc2c(c1)CN(c1ncc(Cc3cccc(-n4cccn4)c3)s1)CC2
inactive: SK-MEL-2 melanoma 54.9% | EKVX NSCLC 53.5% | SN12C renal 82.1% | UO-31 renal 64.4% | TK-10 renal 81.7% | A498 renal 46.6% | CCRF-CEM leukemia 52.1% | MOLT-4 leukemia 40.3% | SR leukemia 56.2% | RPMI-8226 leukemia 38.3% | OVCAR-8 ovarian 76.6% | OVCAR-5 ovarian 95.1% | OVCAR-4 ovarian 62.1% | SK-OV-3 ovarian 78.6% | IGROV1 ovarian 89.8% | OVCAR-3 ovarian 78.4% | HS 578T breast 96% | NCI/ADR-RES ovarian 63.5%

C=CCN1C(=O)[C@]2(SC1=S)[C@H](c1cccc(Cl)c1)CN(C)[C@]21C(=O)NC2C=CC(Cl)=C[C@H]21 (stereo not given in full)
inactive: SK-MEL-2 melanoma 44.2% | EKVX NSCLC 38.4% | TK-10 renal 70.9% | A498 renal 76.8% | OVCAR-8 ovarian 56% | OVCAR-5 ovarian 80.5% | OVCAR-4 ovarian 49.4% | SK-OV-3 ovarian 58% | IGROV1 ovarian 48.3% | OVCAR-3 ovarian 38.4% | HS 578T breast 56% | NCI/ADR-RES ovarian 38.7%
active: SN12C renal -53.6% | UO-31 renal -41.2% | CCRF-CEM leukemia 4.67% | MOLT-4 leukemia -17.7% | SR leukemia -22.6% | RPMI-8226 leukemia -5.81%

CN(C)S(=O)(=O)n1cnc([C@@H]2[C@@H]3C(=O)OC[C@@H]3C[C@]23N=CN(Cc2ccccc2)C3=O)c1
inactive: SK-MEL-2 melanoma 176% | EKVX NSCLC 111% | SN12C renal 104% | UO-31 renal 92.1% | TK-10 renal 112% | CAKI-1 renal 97.3% | A498 renal 99.5% | CCRF-CEM leukemia 125% | MOLT-4 leukemia 20.7% | OVCAR-8 ovarian 107% | OVCAR-5 ovarian 96.7% | OVCAR-4 ovarian 79.6% | IGROV1 ovarian 113% | OVCAR-3 ovarian 105% | HS 578T breast 100% | NCI/ADR-RES ovarian 102%
active: RPMI-8226 leukemia -8.51%

O=C(NCOC(O)C(Cl)(Cl)Cl)NCOC(O)C(Cl)(Cl)Cl (stereo not given)
inactive: SK-MEL-2 melanoma 89.7% | EKVX NSCLC 107% | SN12C renal 97.8% | UO-31 renal 78.4% | TK-10 renal 100% | CAKI-1 renal 95.9% | A498 renal 77.1% | CCRF-CEM leukemia 105% | MOLT-4 leukemia 98.9% | SR leukemia 109% | RPMI-8226 leukemia 105% | OVCAR-8 ovarian 104% | OVCAR-5 ovarian 89.7% | OVCAR-4 ovarian 108% | SK-OV-3 ovarian 90% | IGROV1 ovarian 99.1% | OVCAR-3 ovarian 116% | HS 578T breast 108% | NCI/ADR-RES ovarian 103%

CCN(CCO)CC(=O)c1cc(Cl)cc(Cl)c1Cl
inactive: SK-MEL-2 melanoma 92.4% | EKVX NSCLC 105% | SN12C renal 100% | UO-31 renal 93.5% | TK-10 renal 86.7% | A498 renal 102% | CCRF-CEM leukemia 82.9% | MOLT-4 leukemia 90.5% | SR leukemia 95.4% | RPMI-8226 leukemia 97.1% | OVCAR-8 ovarian 103% | OVCAR-5 ovarian 109% | OVCAR-4 ovarian 115% | SK-OV-3 ovarian 102% | IGROV1 ovarian 109% | OVCAR-3 ovarian 106% | HS 578T breast 101% | NCI/ADR-RES ovarian 102%

O=C1N(c2ccccc2)C(=S)N[C@]12[C@H](c1ccccc1)C1CCCN1[C@]21C(=O)NC2C=CC(Cl)=C[C@H]21 (stereo not given in full)
inactive: SK-MEL-2 melanoma 91% | EKVX NSCLC 100% | SN12C renal 98% | UO-31 renal 71.3% | TK-10 renal 113% | A498 renal 107% | CCRF-CEM leukemia 77.6% | MOLT-4 leukemia 79% | SR leukemia 96% | RPMI-8226 leukemia 73.7% | OVCAR-8 ovarian 78.3% | OVCAR-5 ovarian 117% | OVCAR-4 ovarian 102% | SK-OV-3 ovarian 88% | IGROV1 ovarian 95.1% | OVCAR-3 ovarian 106% | HS 578T breast 83.6% | NCI/ADR-RES ovarian 102%

Clc1ccc(-c2nc(NCCc3ccccc3)nc3c(NCCc4ccccc4)cnn23)cc1
inactive: SK-MEL-2 melanoma 79.6% | EKVX NSCLC 79.5% | SN12C renal 80.7% | UO-31 renal 86.7% | TK-10 renal 60.1% | ACHN renal 98.7% | CCRF-CEM leukemia 82.6% | MOLT-4 leukemia 89.1% | SR leukemia 72% | OVCAR-8 ovarian 47.5% | OVCAR-5 ovarian 91.2% | SK-OV-3 ovarian 75.8% | IGROV1 ovarian 71.5% | OVCAR-3 ovarian 48.9% | HS 578T breast 76.6% | NCI/ADR-RES ovarian 74.5%
active: OVCAR-4 ovarian 7.73%

Reference: PubChem BioAssay (NCI)
